The values below come from PubChem BioAssay AID1347419 (Sanford-Burnham Center for Chemical Genomics, 2020).

Screen size: about 99,000 compounds; about 820 (0.83%) were called active. The list comes from a sample in which actives are over-represented; it also holds similar structures and randomly drawn compounds. A number with no mark means an inactive call.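 Rule for the calls: active = Z-score of -3 or lower, scaled per plate to the spread of control and sample wells; inactive = z-score above -3.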

Sequence of Protein-tyrosine kinase 2-beta (Homo sapiens) (Q14289 whole entry, looked up): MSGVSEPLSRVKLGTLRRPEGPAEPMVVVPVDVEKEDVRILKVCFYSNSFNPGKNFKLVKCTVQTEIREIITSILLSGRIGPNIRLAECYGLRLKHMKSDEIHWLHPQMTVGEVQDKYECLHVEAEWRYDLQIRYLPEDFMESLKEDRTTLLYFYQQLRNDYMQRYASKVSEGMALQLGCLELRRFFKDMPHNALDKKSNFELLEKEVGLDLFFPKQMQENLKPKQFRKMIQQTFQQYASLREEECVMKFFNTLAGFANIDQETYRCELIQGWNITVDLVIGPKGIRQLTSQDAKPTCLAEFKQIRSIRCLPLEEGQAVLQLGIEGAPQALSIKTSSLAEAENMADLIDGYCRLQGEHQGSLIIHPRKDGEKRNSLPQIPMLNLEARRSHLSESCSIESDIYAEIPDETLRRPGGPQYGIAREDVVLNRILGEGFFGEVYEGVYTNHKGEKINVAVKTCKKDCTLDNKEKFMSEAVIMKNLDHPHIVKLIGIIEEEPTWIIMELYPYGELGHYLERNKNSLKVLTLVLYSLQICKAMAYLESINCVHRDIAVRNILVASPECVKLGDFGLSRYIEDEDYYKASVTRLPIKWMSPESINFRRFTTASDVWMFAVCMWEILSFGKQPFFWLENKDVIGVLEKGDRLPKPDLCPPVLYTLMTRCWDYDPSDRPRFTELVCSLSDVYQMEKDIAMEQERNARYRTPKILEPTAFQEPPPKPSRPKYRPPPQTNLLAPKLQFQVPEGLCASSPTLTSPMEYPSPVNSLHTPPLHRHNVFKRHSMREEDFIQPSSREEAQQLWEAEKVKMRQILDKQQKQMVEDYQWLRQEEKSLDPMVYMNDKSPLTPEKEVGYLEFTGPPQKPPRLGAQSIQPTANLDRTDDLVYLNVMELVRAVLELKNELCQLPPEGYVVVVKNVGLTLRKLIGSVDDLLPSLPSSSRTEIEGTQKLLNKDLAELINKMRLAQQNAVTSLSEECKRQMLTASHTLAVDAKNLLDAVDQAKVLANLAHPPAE

This assay has as its target Protein-tyrosine kinase 2-beta (Homo sapiens) (UniProt Q14289). Description: Pyk2 FERM oligomerization blockers – Q293 cells, FERM NanoBiT luminescence, HTS, primary screen (AID 1347419).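 Note: the deposit names both 25 µM and 10 µM; negative z-score means lost luminescence so less FERM oligomerization.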 Also on record: dose or concentration left out as unconfirmed. Particulars: active compounds read low.
For `O=C(NC(=S)NC1CCSC1=O)c1ccccc1F` (stereo unspecified), the z-score was 2.45. As for `COc1cccc(-c2ccc(C#N)c(SCC(=O)NCCc3ccc(Cl)cc3)n2)c1`, the z-score was -0.01. As for `Brc1ccc(-c2nnc(-c3ccccc3)o2)o1`, the z-score was -0.77. As for `CS(=O)(=O)N(Cc1ccccc1)c1ccc(C(=O)NN=C2CCCCCC2)cc1`, the figure is -0.45; as for `CSc1nc(N)c(C#N)c(-c2ccccc2Cl)c1C#N`, -2.52. Turning to `Cc1nn(-c2ccccc2)c(C)c1C(=O)OCC(=O)NC(=O)NC1CCCCC1`, the z-score is -3.49 (active). Take `O=C1c2ccccc2C2=Nc3ccccc3SC(c3ccccc3F)C12` (stereo unspecified): the z-score is -4.39 (active).

As to `CC(NC(=O)C(=O)NN=C1CCC(C(C)(C)C)CC1)c1ccccc1` (stereo unspecified), the z-score is -0.32. As for `COC(=O)C1=NNC2(c3ccc(C)cc3)C(=O)N(c3cccc(C)c3C)C(=O)C12` (stereo unspecified), the figure is -0.49; as for `CNC(=O)c1ccsc1NC(=O)c1ccc(S(=O)(=O)N2CCOCC2)cc1`, -1. With `CCOc1cc(-c2cc(-c3ccc(OC)cc3)nc(N)c2C#N)ccc1O`, the z-score is -3.73 (active). As for `COc1ccc(C(c2nnnn2Cc2cccs2)N2CCN(c3ccccc3)CC2)cc1OC` (stereo unspecified), the z-score is -3.47 (active).

As to `COc1ccc(-c2nn(-c3ccccc3)cc2C(=O)Nc2nc(CC(C)=O)ns2)cc1`, the z-score is -3.37 (active).

For `COc1cc(OC)nc(N/N=C(\c2ccccc2)c2ccncc2)n1`, the z-score is 2.22.

For `Cc1cc(SCC(=O)c2ccccc2)nc(SCC(=O)c2ccccc2)n1`, the z-score was -3.01 (active). For the compound `COc1ccc(C(=O)NNS(=O)(=O)c2ccc(C)cc2)cc1`, the z-score is -0.21.

Turning to `COC(=O)N/N=C/c1cn(CCCOc2ccc(C)cc2)c2ccccc12`, the z-score is -1.26. On to `FC(F)(F)c1cc(-c2ccco2)nc(NCc2ccc(Cl)cc2)n1`, for which the z-score was 0.02. In the case of `OC(COCc1ccco1)CN1CCN(c2ccccc2)CC1` (stereo unspecified), the z-score was 1. On to `CCCOc1ccc(Cn2ccnc2)cc1[N+](=O)[O-]`, for which the z-score is 1.5.

As to `CC(=O)Cc1nsc(NC(=O)c2ccc(COc3ccc(C)cc3)o2)n1`, the z-score was -0.45.

As for `COc1ccc(-c2nn3c(-c4ccccc4)nnc3s2)cc1OC`, the z-score was -1.25. Turning to `CC(C)NC(=O)C(=O)NCCCOC(C)C`, the z-score is 0.05.

With `Cc1ccc(C(=O)COC(=O)c2cccc(N3C(=O)c4c(C)nc5ccccc5c4C3=O)c2)cc1C`, the z-score is 0.74. As for `Cc1ccc(OC(=O)c2cc3ccccc3o2)cc1`, the figure is 0.88.

As to `CC(C)CN(C(=O)CN1CCN(S(=O)(=O)c2ccccc2)CC1)c1c(N)n(CC(C)C)c(=O)[nH]c1=O`, the z-score is 0.05. In the case of `Cn1c(=O)c2cn(-c3cccc4ccccc34)cc2n(C)c1=O`, the z-score was -3.24 (active).

As for `CCOC(=O)CNC(=O)CSc1nnnn1-c1cc(C)ccc1C`, the z-score is -0.31. Next, `CCOc1ccc(/C=N/OCC(=O)NCc2cccs2)cc1`: 0.26. Consider `CC(=O)CCC(=O)c1ccc2ccccc2c1`, for which the z-score is 1.48. In the case of `CCCc1nc2ccccc2c(C(=O)OCc2nnc(-c3cc(OC)c(OC)c(OC)c3)o2)c1CC`, the z-score was -3.12 (active).

For `CCOC(=O)c1cc2cc(-c3c(C(=O)OCC)oc4cc(O)cc(O)c4c3=O)ccc2o1`, the z-score is -3.6 (active). For `Cc1ccc(OCC(=O)OC(C)CN(C)Cc2ccccc2)cc1` (stereo unspecified), the z-score is 2.87. For the compound `COc1ccc(S(=O)(=O)Nc2ccc(S(=O)(=O)N3CCCCC3)cc2)cc1OC`, the z-score is -1.09. As for `COc1ccc(OC)c(-n2cc3c(=O)n(C)c(=O)n(C)c3c2)c1`, the figure is -0.75; as for `Cc1ccc(O)c(CCc2ccccc2)n1`, 0.72; as for `CC(NC(=O)COC(=O)C1CCN(S(=O)(=O)c2ccccc2C(F)(F)F)CC1)c1ccccc1` (stereo unspecified), -0.04. As to `COC(=O)c1cc(NC(=O)Cc2ccccc2[N+](=O)[O-])ccc1Cl`, the z-score was -0.53.

As for `Cc1ccccc1NC(=O)c1ccccc1NS(=O)(=O)c1cccc2cccnc12`, the z-score was -1.55. As to `CC(=C/c1ccccc1)/C=N/NC(=O)c1cc(C)oc1C`, the z-score was -0.05. Take `O=c1c(Cl)c(NCc2ccc(F)cc2Cl)cnn1C12CC3CC(CC(C3)C1)C2`: the z-score was 0.24. As to `S=C1Nc2cc(Cl)ccc2Sc2ccccc21`, the z-score is -0.5.

As for `CCOc1ccc(NC(=O)c2ccccc2NS(C)(=O)=O)cc1`, the z-score is -0.27. As for `CCC(C)(C)n1nnnc1C(c1ccccc1OC)N1CCSCC1` (stereo unspecified), the z-score was -0.08. With `CCCCN(C)c1ccc([N+](=O)[O-])cc1`, the z-score was -0.3. As to `N#Cc1c(NC(=O)CCCN2C(=O)c3ccccc3C2=O)oc(-c2ccccc2)c1-c1ccccc1`, the z-score is -3.57 (active). `Cc1nonc1C(=O)N/N=C/c1ccc(O)cc1`: the z-score is 0.67.

With `CCOC(=O)c1c(NC(=O)C2CCN(S(=O)(=O)c3ccc(Cl)cc3)CC2)sc2c1CCCC2`, the z-score is 0.49. Take `COC(=O)c1ccccc1NC(=O)c1ccccc1NS(C)(=O)=O`: the z-score is 0.05. With `CCN1CCCC1CNc1ncnc2c1[nH]c1ccc(F)cc12` (stereo unspecified), the z-score is 1.26. With `CCOc1ccc(NC(=S)NC(=O)/C=C/c2ccc(OC)cc2)c([N+](=O)[O-])c1`, the z-score was 0.72. In the case of `COC(=O)c1ccc(NC(=O)c2ccccc2NS(=O)(=O)c2ccccc2)cc1`, the z-score was -3.71 (active).

For `Cc1ccc(Nc2nnc(SCC(=O)c3cc4ccccc4o3)s2)cc1C`, the z-score was -0.02. Regarding `COc1ccc(C2CC(=O)Nc3sc(=N)c4c(N)c(C#N)c(N)nc4c32)cc1OC` (stereo unspecified), the z-score is -1.89.

`O=C(Nc1ccccc1)c1ccc2c(c1)OCO2`: the z-score is 1.34. As for `O=S(=O)(NCCc1ccncc1)c1ccccc1`, the z-score was 0.43. As for `C=CCOC(=O)C1=C(C)NC(C)=C(C(=O)OCC=C)C1c1cccs1`, the figure is -3.93 (active); as for `CCCn1nc(NS(=O)(=O)c2ccccc2)c2cc3cc(C)ccc3nc21`, -0.3. `COc1ccccc1NC(=O)C1=C(C)Nc2nc3ccccc3n2C1c1cccs1` (stereo unspecified): the z-score is -0.65. In the case of `CCOc1cccc(-c2nn3c(-c4ccccn4)nnc3s2)c1`, the z-score was -1.53.

On to `COc1ccc(C(c2nnnn2C2CCCCC2)N2CCN(c3ccccc3F)CC2)cc1` (stereo unspecified), for which the z-score was -2.56. For the compound `CC1=NN(Cc2ccccc2)C(=O)/C1=C/c1ccc(N(C)C)cc1`, the z-score is -1.29. As for `CCCn1c(C)cc(C(=O)COC(=O)c2c(C)nn(-c3ccccc3)c2C)c1C`, the figure is 1.05. For `Cc1ccc(C(=O)Nc2ccc3c(c2)OCO3)cc1S(=O)(=O)N1CCCCC1`, the z-score was -0.16. As for `Cc1cc2c(c(=O)n1Cc1ccco1)C(c1ccccc1)C(C#N)=C(N)O2` (stereo unspecified), the z-score was 1.13.

As to `CCOc1ccc(NC(=O)CCC(=O)N/N=C/c2ccc([N+](=O)[O-])s2)cc1`, the z-score is 0.19.

Consider `C=CCn1c(CSc2nc3ccccc3s2)nnc1SCC(=O)NCc1ccco1`, for which the z-score is 0.84. Turning to `O=C(NC(=S)Nc1ccc(NC(=O)c2cccs2)cc1)c1ccc([N+](=O)[O-])cc1`, the z-score is 0.61. Consider `COc1cc(-c2cc(C(=O)OCC(=O)Nc3ccc4c(c3)OCO4)c3ccccc3n2)cc(OC)c1OC`, for which the z-score is -0.31.

Regarding `Cc1ccc(S(=O)(=O)NNC(=O)Nc2cccc3ccccc23)cc1`, the z-score is -1.37. As for `Cc1ccc(-n2c(SCC(=O)NCc3ccc4c(c3)OCO4)nnc2-c2cccnc2)c(C)c1`, the z-score is -4.03 (active). `Cc1ccc(-c2csc(NC(=O)c3cccs3)n2)cc1`: the z-score was -3.32 (active). As for `Cc1cc(C)cc(C(=O)NC(=S)Nc2ccc3[nH]c(=O)[nH]c3c2)c1`, the z-score was 0.78. For the compound `Cc1cccc(NC(=O)COc2ccccc2C)n1`, the z-score is 0.47. Take `Cc1ccc(S(=O)(=O)N(CC(=O)N/N=C/c2ccc(F)cc2)c2cccc3cccnc23)cc1`: the z-score was -0.75. Consider `CC(=O)Oc1c(C(=O)c2nnc(C)o2)c(=O)n(Cc2ccccc2)c2ccccc12`, for which the z-score was 0.7.

Turning to `COC(=O)c1c(NC(=O)CN2CCN(S(=O)(=O)c3ccccc3[N+](=O)[O-])CC2)sc2c1CCC(C)C2` (stereo unspecified), the z-score was 0.28. Next, `O=C(Cn1cc(C(=O)c2cccs2)c2ccccc21)NCc1cccs1`: -3.3 (active); `CCN(CC)CC(=O)c1c[nH]c2ccc(OC)cc12`: -0.09. As for `O=C(Nc1ccccc1)c1cc2ccccc2[nH]1`, the figure is 0.86; as for `C=CCn1c(SCC(=O)Nc2nc3ccccc3s2)nnc1-c1ccccc1O`, -3.16 (active); as for `Cc1c(/C=N/N2C(=O)C3C4C=CC(C4)C3C2=O)c2ccccc2n1C` (stereo unspecified), 0.37.

For the compound `COc1ccc(N(CC(=O)N/N=C/c2cccs2)S(=O)(=O)c2ccc(OC)c(OC)c2)cc1`, the z-score was -2.54. As to `CC(=O)c1c(O)cc2n(c1=O)-c1ccc(Cl)cc1C2(C)C`, the z-score is -0.76. With `COC(=O)c1ccccc1NC(=O)CSc1nnnn1C`, the z-score was 0.19. In the case of `Cc1ccc(NC(=O)NC(=O)CSc2nnc(-c3ccc(OC(F)F)cc3)n2N)c(C)c1`, the z-score was -0.1. As for `COc1ccc(/C=C/C(=O)Nc2ccc3c(c2)OCCO3)cc1OC`, the z-score was -0.25. `C=CCn1c(SCc2cccc(F)c2)nc2cc(C(=O)N3CCC(C(N)=O)CC3)ccc2c1=O`: the z-score was -1.07. Take `CCOC(=O)CC(=O)CSc1nc(-c2ccccc2)cc(-c2ccc(Cl)cc2)c1C#N`: the z-score was -0.86.

Consider `Cc1ccc(N(Cc2ccc(C(=O)Nc3ccccc3C(=O)NCc3ccco3)cc2)S(C)(=O)=O)cc1C`, for which the z-score is -3.96 (active). In the case of `COc1cc(C(=O)Nc2nccs2)cc(OC)c1OC`, the z-score is -2.06.
